According to PubChem BioAssay AID1159580 (chemical genetic matrix, 2015):
The whole screen tested about 5,500 compounds, of which about 2,000 (36%) were called active. Not shown: some 18% with an inconclusive outcome. Cut-off read from the data, not from the text of the source: active = normalized growth mostly below about 0.91 (no sharp cut-off); inconclusive = no clear call, values can overlap the other calls; inactive = mostly above about 0.92. Some of the results follow.

Test: chemical genetic growth profiling, strain panel (AID 1159580);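 note: tested at 20 µM; growth read once vehicle control cultures reached saturation at 30 °C; 1 = growth at the plate median or of vehicle wells; lower values mean less growth of the strain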
Conditions: growth OD

Measured: normalized growth

CC1(C)O[C@@H]2CC3C4CCC5=CC(=O)C=C[C@]5(C)[C@@]4(F)[C@@H](O)C[C@]3(C)[C@]2(C(=O)CO)O1 (some centres not stated)
inactive: S. cerevisiae deletion strains, locus YJR075W, strain HOC1, hits give low values 1.01 | S. cerevisiae deletion strains, locus YKL009W, strain mrt4, hits give low values 1.01 | S. cerevisiae deletion strains, locus YKL068W, hits give low values 0.999 | S. cerevisiae deletion strains, locus YKL085W, strain MDH1 (second series), hits give low values 0.996 | S. cerevisiae deletion strains, locus YKL085W, strain MDH1, hits give low values 0.996 | S. cerevisiae deletion strains, locus YKL160W, strain elf1, hits give low values 0.968 | S. cerevisiae deletion strains, locus YKL190W, strain CNB1, hits give low values 1.02 | S. cerevisiae deletion strains, locus YKR001C, strain vps1, hits give low values 1.01 | S. cerevisiae deletion strains, locus YKR026C, strain gcn3, hits give low values 1.01 | S. cerevisiae deletion strains, locus YKR091W, strain srl3, hits give low values 0.992 | S. cerevisiae deletion strains, locus YLL001W, strain dnm1, hits give low values 1.01 | S. cerevisiae deletion strains, locus YLL026W, hits give low values 0.982 | S. cerevisiae deletion strains, locus YLL041C, strain sdh2, hits give low values 0.999 | S. cerevisiae deletion strains, locus YLR027C, strain aat2, hits give low values 1 | S. cerevisiae deletion strains, locus YLR039C, strain RIC1, hits give low values 1.01 | S. cerevisiae deletion strains, locus YLR058C, strain SHM2, hits give low values 1.02 | S. cerevisiae deletion strains, locus YLR102C, strain apc9, hits give low values 0.998 | S. cerevisiae deletion strains, locus YLR113W, strain HOG1, hits give low values 0.984 | S. cerevisiae deletion strains, locus YLR221C, strain rsa3, hits give low values 0.974 | S. cerevisiae deletion strains, locus YLR258W, strain gsy2, hits give low values 0.979 | S. cerevisiae deletion strains, locus YLR262C, strain YPT6 (second series), hits give low values 1.01 | S. cerevisiae deletion strains, locus YLR262C, strain YPT6, hits give low values 1.03 | S. cerevisiae deletion strains, locus YLR268W, strain sec22, hits give low values 1 | S. cerevisiae deletion strains, locus YLR320W, strain mms22, hits give low values 0.96 | S. cerevisiae deletion strains, locus YLR330W, strain CHS5, hits give low values 1.01 | S. cerevisiae deletion strains, locus YLR342W, strain FKS1 (second series), hits give low values 1.01 | S. cerevisiae deletion strains, locus YLR342W, strain FKS1, hits give low values 0.986 | S. cerevisiae deletion strains, locus YLR357W, strain rsc2, hits give low values 0.948 | S. cerevisiae deletion strains, locus YLR370C, strain arc18, hits give low values 0.996 | S. cerevisiae deletion strains, locus YLR371W, strain rom2, hits give low values 0.995 | S. cerevisiae deletion strains, locus YLR384C, strain iki3, hits give low values 0.995 | S. cerevisiae deletion strains, locus YLR418C, strain cdc73, hits give low values 0.967 | S. cerevisiae deletion strains, locus YML016C, strain PPZ1, hits give low values 1.01 | S. cerevisiae deletion strains, locus YML032C, strain rad52, hits give low values 0.997 | S. cerevisiae deletion strains, locus YML120C, strain ndi1, hits give low values 0.995 | S. cerevisiae deletion strains, locus YML124C, strain tub3, hits give low values 1.01 | S. cerevisiae deletion strains, locus YMR058W, strain fet3, hits give low values 1 | S. cerevisiae deletion strains, locus YMR078C, strain ctf18, hits give low values 0.995 | S. cerevisiae deletion strains, locus YMR125W, strain sto1, hits give low values 0.992 | S. cerevisiae deletion strains, locus YMR129W, hits give low values 1.01 | S. cerevisiae deletion strains, locus YMR205C, strain PFK2, hits give low values 0.961 | S. cerevisiae deletion strains, locus YMR223W, strain ubp8, hits give low values 1.01 | S. cerevisiae deletion strains, locus YMR231W, strain pep5, hits give low values 0.998 | S. cerevisiae deletion strains, locus YMR263W, strain SAP30, hits give low values 1 | S. cerevisiae deletion strains, locus YMR307W, strain GAS1, hits give low values 0.998 | S. cerevisiae deletion strains, locus YNL067W, strain RPL9B, hits give low values 1.02 | S. cerevisiae deletion strains, locus YNL071W, strain lat1, hits give low values 1 | S. cerevisiae deletion strains, locus YNL128W, strain TEP1, hits give low values 1.02 | S. cerevisiae deletion strains, locus YNL153C, strain GIM3, hits give low values 1.01 | S. cerevisiae deletion strains, locus YNL183C, strain NPR1, hits give low values 0.955 | S. cerevisiae deletion strains, locus YNL209W, strain ssb2, hits give low values 1 | S. cerevisiae deletion strains, locus YNL233W, strain BNI4, hits give low values 1.01 | S. cerevisiae deletion strains, locus YNL248C, strain rpa49, hits give low values 0.991 | S. cerevisiae deletion strains, locus YNL250W, strain rad50, hits give low values 0.993 | S. cerevisiae deletion strains, locus YNL271C, strain bni1, hits give low values 1.01 | S. cerevisiae deletion strains, locus YNL298W, strain CLA4, hits give low values 1.01 | S. cerevisiae deletion strains, locus YNL307C, strain MCK1, hits give low values 1 | S. cerevisiae deletion strains, locus YNL322C, strain KRE1 (second series), hits give low values 0.961 | S. cerevisiae deletion strains, locus YNL322C, strain KRE1, hits give low values 1.01 | S. cerevisiae deletion strains, locus YNR049C, strain mso1, hits give low values 1.01 | S. cerevisiae deletion strains, locus YNR052C, strain pop2, hits give low values 1 | S. cerevisiae deletion strains, locus YOL006C, strain TOP1, hits give low values 1.02 | S. cerevisiae deletion strains, locus YOL012C, strain htz1 0.691 | S. cerevisiae deletion strains, locus YOL147C, strain pex11, hits give low values 1.01 | S. cerevisiae deletion strains, locus YOR001W, strain rrp6, hits give low values 1 | S. cerevisiae deletion strains, locus YOR061W, strain CKA2, hits give low values 1.01 | S. cerevisiae deletion strains, locus YOR069W, strain VPS5, hits give low values 1.02 | S. cerevisiae deletion strains, locus YOR070C, strain gyp1, hits give low values 0.994 | S. cerevisiae deletion strains, locus YOR080W, strain dia2, hits give low values 0.998 | S. cerevisiae deletion strains, locus YOR083W, strain WHI5, hits give low values 0.956 | S. cerevisiae deletion strains, locus YOR106W, strain vam3, hits give low values 0.966 | S. cerevisiae deletion strains, locus YOR136W, strain idh2, hits give low values 0.998 | S. cerevisiae deletion strains, locus YOR144C, strain elg1, hits give low values 1.01 | S. cerevisiae deletion strains, locus YOR184W, strain ser1, hits give low values 0.99 | S. cerevisiae deletion strains, locus YOR231W, strain MKK1, hits give low values 0.981 | S. cerevisiae deletion strains, locus YOR265W, strain rbl2, hits give low values 0.985 | S. cerevisiae deletion strains, locus YOR270C, strain vph1, hits give low values 1.04 | S. cerevisiae deletion strains, locus YOR290C, strain snf2, hits give low values 0.979 | S. cerevisiae deletion strains, locus YOR316C, strain cot1, hits give low values 0.994 | S. cerevisiae deletion strains, locus YPL051W, strain arl3, hits give low values 0.976 | S. cerevisiae deletion strains, locus YPL055C, strain LGE1, hits give low values 1.05 | S. cerevisiae deletion strains, locus YPL078C, strain atp4, hits give low values 0.992 | S. cerevisiae deletion strains, locus YPL106C, strain sse1, hits give low values 0.923 | S. cerevisiae deletion strains, locus YPL240C, strain hsp82, hits give low values 1 | S. cerevisiae deletion strains, locus YPL241C, strain CIN2, hits give low values 1.01 | S. cerevisiae deletion strains, locus YPL256C, strain CLN2, hits give low values 0.97 | S. cerevisiae deletion strains, locus YPR119W, strain clb2, hits give low values 0.994 | S. cerevisiae deletion strains, locus YPR141C, strain kar3, hits give low values 0.998 | S. cerevisiae deletion strains, locus YPR163C, strain tif3, hits give low values 1.01 | S. cerevisiae deletion strains, locus YPR167C, strain met16, hits give low values 0.997 | S. cerevisiae deletion strains, strain wtn01, hits give low values 0.989 | S. cerevisiae strains, strain wild type, hits give low values 1.01
